Results from PubChem BioAssay.
Values joined by “and” are separate entries in the source; they are usually repeats but may differ in a detail not shown here. Equal entries are not always repeated. Active and inactive are the calls of the source.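 How the source made its calls, unless noted: active means inhibition at or above 50% relative to wild type and mutant plate controls; inactive means inhibition below 50%.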

Columns and labels:
[1] = reduction of polyQ htt aggregates in cells – imaging, exon1htt(103Q)mCFP cells, high-content imaging, primary screen (AID 483;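 active means visual image review flags a hit and inhibition of aggregation exceeds 20%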;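 further: compound exposure lasted 3 days before fixation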;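 on nuclei count: percent of the per-plate median nuclei count of sample wells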); conditions: exon1htt(103Q)mCFP cell line, aggregate imaging, at 2 µM; inhibition of aggregation: stronger effect = higher value; nuclei count: measured here: cell count, toxicity
[2] = endothelial E-selectin expression blockers – imaging, HUVEC, immunofluorescence, MLSMR starter and 10KST1 sets, primary screen (AID 487;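 active means visually confirmed hit in the image check and inhibition above 20%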;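 on inhibition: signal is fraction of cell area covered by stained E-selectin grains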;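 on nuclei count: 100% = median nuclei count of all wells on the same plate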); conditions: HUVEC TNFalpha-induced E-selectin immunofluorescence imaging, at 2 µM; inhibition: stronger effect = higher value; nuclei count: measured here: cell number, toxicity
[3] = Primary imaging screen for DUSP6 inhibitors that restore phospho-Erk in transfected HeLa cells, chemical complementation (AID 609;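 active means compounds giving at least 50% inhibition in the cell-based MKP-3 phosphatase rescue imaging test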;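 on inhibition: phospho-Erk level distribution per well compared with pooled transfected vehicle control wells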); conditions: HeLa MKP-3 transfected, phospho-Erk imaging KS statistic, at 10 µM, cells stimulated with TPA for 15 min
[4] = biological target: Dual specificity protein phosphatase 6 (Homo sapiens) (UniProt Q16828); test: as above; conditions: HeLa MKP-3 transfected, phospho-Erk imaging KS statistic; at 10 µM; stronger effect = higher value; cells stimulated with TPA for 15 min
[5] = biological target: Voltage-gated potassium channel subunit beta-2 (Rattus norvegicus) (UniProt P62483); test: inhibitors of rat Kvbeta2 reductase activity – biochemical, NADPH fluorescence, primary screen (AID 622;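 active means fluorescence slope higher than the sample average by over 3 SD, cut at about -0.22 in these data, passing the limit was not always enough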;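 further: slope of raw intensity against log time taken from 70 to 1610 s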); conditions: recombinant KvBeta, 4-cyanobenzaldehyde reduction, at 10 µM, stronger effect = higher value
[6] = biological target: Voltage-gated potassium channel subunit beta-2 (Rattus norvegicus) (UniProt P62483); test: enhancers of rat Kvbeta2 NADPH turnover – biochemical, NADPH fluorescence, primary screen (AID 623;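 active means NADPH fluorescence slope more negative than the mean of all samples by about 3 SD, 99.7% confidence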;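 further: fluorescence intensity change per second fitted from 20 to 320 s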); conditions: Recombinant KvBeta, NADPH fluorescence decrease slope, 10 min; at 10 µM; stronger effect = lower value
[7] = biological target: Alpha-2C adrenergic receptor (Homo sapiens) (UniProt P18825); test: compounds altering alpha2C-coupled GIRK flux – cell-based, HEK293 alpha2C/GIRK1/2, thallium flux, primary screen (AID 624;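 active means fluorescence slope after compound addition differing from the mean of all screened samples at 99.7% confidence, in either direction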;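 further: slope of fluorescence ratio to pre-addition baseline per second over 15 to 24 s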); conditions: thallium flux BTC fluorescence, at 10 µM, actives lie on both sides
[8] = inhibitors of larval lipid processing in zebrafish, primary screen, whole organism, PED6 fluorescence, gall bladder and intestine (AID 686;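 active means a full or partial loss of lipid-probe fluorescence in the fish gall bladder, intestine or both, judged by eye; inactive means no fluorescence loss, or compound toxic to the fish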;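 further: larvae 5 to 7 days old with five fish per well; signal comes from phospholipase A2 cleavage of quenched PED6 carried via bile; overnight exposure to compound and PED6 before scoring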); conditions: Zebrafish larvae PED6 lipid processing, fluorescence scoring; screened at 20 µM (by protocol)
[9] = loss of swimming-algae plug formation – whole organism, Chlamydomonas reinhardtii, WT vs cilia-less mutant, absorbance, 96-well, primary screen (AID 463189); conditions: Chlamydomonas reinhardtii gravitaxis, OD600 absorbance, 2 days; at 10 µM; stronger effect = higher value;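 further: 0% = wild type cc124 cells in DMSO and 100% = ciliumless bld1 mutant cells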
[10] = blockers of RIG-like receptor reporter activation – cell-based, Sendai virus stimulus, luciferase, 10K MLSCN set, TLR/RLR signaling modifier project, primary screen (AID 602276;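 active means inhibition at or above 50% at 10 µM; inactive means inhibition below 50%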;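 further: firefly luciferase from ISG56 promoter only with Renilla not read in this screen; 0% = Sendai virus plus DMSO and 100% = medium plus DMSO without virus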); conditions: HEK293 RL24 IRF3 luciferase reporter, at 10 µM, stronger effect = higher value
[11] = TLR3 IRF3 reporter activation blockers – cell-based, poly I:C stimulus, luciferase, 10K MLSCN set, primary screen (AID 602277;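 active means inhibition of the reporter signal at or above 50%; inactive means inhibition below 50%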); conditions: HEK293-TLR3 RL24 IRF3 luciferase reporter, at 10 µM, stronger effect = higher value
[12] = measured here: cell density z-score
[13] = measured here: nuclear c-Myc green intensity z-score
[14] = measured here: nuclear pErk red intensity z-score, stronger effect = higher value

Chain of Dual specificity protein phosphatase 6 (Homo sapiens) (Q16828 whole entry, looked up): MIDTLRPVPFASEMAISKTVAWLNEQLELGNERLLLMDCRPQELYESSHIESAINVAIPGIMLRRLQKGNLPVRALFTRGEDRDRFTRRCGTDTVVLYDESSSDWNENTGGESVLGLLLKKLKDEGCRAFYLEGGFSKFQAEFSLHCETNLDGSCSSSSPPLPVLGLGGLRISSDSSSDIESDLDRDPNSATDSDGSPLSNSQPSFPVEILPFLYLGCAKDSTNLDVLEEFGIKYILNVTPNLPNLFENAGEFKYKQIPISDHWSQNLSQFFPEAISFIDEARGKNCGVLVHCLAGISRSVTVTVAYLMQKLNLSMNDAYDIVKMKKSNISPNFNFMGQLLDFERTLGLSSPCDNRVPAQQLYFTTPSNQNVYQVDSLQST
Chain of Alpha-2C adrenergic receptor (Homo sapiens) (P18825 whole entry, looked up): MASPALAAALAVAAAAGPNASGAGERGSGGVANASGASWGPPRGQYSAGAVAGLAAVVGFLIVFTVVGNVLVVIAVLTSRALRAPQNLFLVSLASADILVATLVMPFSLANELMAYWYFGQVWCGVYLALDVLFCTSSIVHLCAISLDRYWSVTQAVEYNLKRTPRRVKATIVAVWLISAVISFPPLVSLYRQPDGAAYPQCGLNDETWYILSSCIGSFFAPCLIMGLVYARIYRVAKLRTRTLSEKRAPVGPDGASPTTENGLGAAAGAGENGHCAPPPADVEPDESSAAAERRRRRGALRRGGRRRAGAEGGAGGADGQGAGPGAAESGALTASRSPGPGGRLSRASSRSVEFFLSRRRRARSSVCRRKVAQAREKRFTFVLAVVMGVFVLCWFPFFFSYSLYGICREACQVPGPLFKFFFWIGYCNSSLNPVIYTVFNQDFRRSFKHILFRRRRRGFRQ
Chain of Voltage-gated potassium channel subunit beta-2 (Rattus norvegicus) (P62483 whole entry, looked up): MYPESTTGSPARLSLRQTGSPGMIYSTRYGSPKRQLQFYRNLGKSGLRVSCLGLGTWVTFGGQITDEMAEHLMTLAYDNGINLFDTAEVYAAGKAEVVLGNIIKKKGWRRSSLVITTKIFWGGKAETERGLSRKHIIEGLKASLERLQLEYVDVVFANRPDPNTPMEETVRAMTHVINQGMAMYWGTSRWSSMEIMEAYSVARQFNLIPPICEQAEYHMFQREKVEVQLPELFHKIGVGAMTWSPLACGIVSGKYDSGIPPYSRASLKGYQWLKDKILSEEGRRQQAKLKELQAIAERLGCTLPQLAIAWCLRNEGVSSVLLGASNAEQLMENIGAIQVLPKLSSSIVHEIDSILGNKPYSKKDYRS

Row | Structure (SMILES) | inhibition of aggregation [1] | nuclei count [1] [%] | inhibition [2] | nuclei count [2] [%] | z-score [3, 12] | z-score [3, 13] | z-score [3, 14] | inhibition [4] | fluorescence slope [5] | NADPH fluorescence slope [6] | slope [7] | outcome [8] | inhibition [9] | inhibition [10] | inhibition [11]
1 | CCN1CCN(C(=O)N[C@@H](C(=O)N[C@@H]2C(=O)N3[C@@H]2SC(C)(C)[C@@H]3C(=O)O)c2ccccc2)C(=O)C1=O | 2.8% (inactive) | 97.2 | -1.2% (inactive) | 101 | -0.734 | -0.264 | -1.18 | 5.42% (inactive) | -0.465 (inactive) | -4.7e-05 (inactive) | 0.0054 (inactive) | inactive | -8.35% (inactive) | 6.7% (inactive) | 14.4% (inactive)
2 | C=C(CC)C(=O)c1ccc(OCC(=O)O)c(Cl)c1Cl | 19.4% (inactive) | 108 | -32.5% (inactive) | 120 | -0.0756 | -0.0149 | 0.974 | 5.42% (inactive) | -0.476 (inactive) | -8e-05 (inactive) | 0.00538 (inactive) | inactive | -3.46% (inactive) | 17.1% (inactive) | 39.1% (inactive)
3 | CC(=O)[C@@]1(O)CC[C@H]2[C@@H]3C[C@H](C)C4=CC(=O)C=C[C@]4(C)[C@@]3(F)[C@@H](O)C[C@@]21C | 10.8% (inactive) | 60.1 | -32.9% (inactive) | 121 | 0.696 | 0.132 | 1.25 | 7.39% (inactive) | -0.416 (inactive) | -5e-05 (inactive) | 0.0055 (inactive) | inactive | -2.25% (inactive) | 13.2% (inactive) | 38.7% (inactive)
4 | C[C@]12C=CC(=O)C=C1CC[C@H]1[C@@H]3C[C@@H](O)[C@](O)(C(=O)CO)[C@@]3(C)C[C@H](O)[C@@]12F | 23.7% (inactive) | 50.2 | -61.6% (inactive) | 117 | -0.539 | 1.04 | -0.0271 | 15.3% (inactive) | -0.508 (inactive) | -6.2e-05 (inactive) | 0.0055 (inactive) | inactive | 6.05% (inactive) and 21.3% (inactive) | 13.3% (inactive) | 37.9% (inactive)
5 | NS(=O)(=O)c1cc2c(cc1Cl)NCNS2(=O)=O | -4.8% (inactive) | 107 | -46.3% (inactive) | 102 | -0.71 | -0.153 | -1.04 | -0.493% (inactive) | -0.428 (inactive) | 1.8e-05 (inactive) | 0.00467 (inactive) | inactive | 0.566% (inactive) and -18.6% (inactive) | 15.2% (inactive) | 40.7% (inactive)
6 | CC(C)NCC(O)COc1ccc(CC(N)=O)cc1 (stereo not given) | -3.8% (inactive) | 97.3 | -96.5% (inactive) | 135 | -1.26 | -0.177 | -0.441 | -2.46% (inactive) | -0.47 (inactive) | 1.8e-05 (inactive) | 0.00481 (inactive) | inactive | -6.18% (inactive) and -8.19% (inactive) | -12.5% (inactive) | -8.56% (inactive)
7 | CN(C)C(=O)Oc1ccc[n+](C)c1 | -10% (inactive) | 104 | -27% (inactive) | 132 | -0.869 | 0.159 | 0.378 | 13.3% (inactive) | -0.448 (inactive) | -5.3e-05 (inactive) | 0.005 (inactive) | inactive | -1.87% (inactive) and 14.9% (inactive) | 6.65% (inactive) | 26.9% (inactive)
8 | CC(=O)Oc1ccc(C(c2ccc(OC(C)=O)cc2)c2ccccn2)cc1 | -12.4% (inactive) | 99.8 | -68.3% (inactive) | 100 | -0.73 | 0.784 | 0.224 | 5.79% (inactive) | -0.45 (inactive) | -2.1e-05 (inactive) | 0.00425 (inactive) | inactive | 19.6% (inactive) | 12.5% (inactive) | 40.9% (inactive)
9 | Oc1c(Cl)cc(Cl)cc1Sc1cc(Cl)cc(Cl)c1O | 13.7% (inactive) | 90 | -49.8% (inactive) | 117 | -0.357 | -0.512 | 0.181 | 1.48% (inactive) | -0.478 (inactive) | -6e-05 (inactive) | 0.00369 (inactive) | inactive | 155% (active) | 10.6% (inactive) | -53.7% (inactive)
10 | C[C@H]1C[C@H]2[C@@H]3CCC4=CC(=O)C=C[C@]4(C)[C@@]3(Cl)[C@@H](O)C[C@]2(C)[C@@]1(O)C(=O)CO | -11.8% (inactive) | 69.5 | -5.2% (inactive) | 113 | 0.584 | -0.957 | -0.321 | -4.44% (inactive) | -0.496 (inactive) | -7.9e-05 (inactive) | 0.00488 (inactive) | inactive | -5.54% (inactive) | 8.02% (inactive) | 22.6% (inactive)
11 | NS(=O)(=O)c1cc2c(cc1C(F)(F)F)NCNS2(=O)=O | 0% (inactive) | 106 | -96.4% (inactive) | 114 | -1.02 | 0.57 | -0.708 | 3.45% (inactive) | -0.444 (inactive) | -4.4e-05 (inactive) | 0.00463 (inactive) | inactive | -11.3% (inactive) | 5.25% (inactive) | 24.3% (inactive)
12 | CCCCNC(=O)NS(=O)(=O)c1ccc(C)cc1 | 10.9% (inactive) | 99.2 | -56.6% (inactive) | 107 | 0.542 | -0.348 | -1.78 | 9.37% (inactive) | -0.454 (inactive) | 3.1e-05 (inactive) | 0.00531 (inactive) | inactive | 7.5% (inactive) and 29.4% (inactive) | -6.27% (inactive) | 5.7% (inactive)
13 | OC(CCN1CCCCC1)(c1ccccc1)C1CCCCC1 (stereo not given) | 11.9% (inactive) | 107 | -31.1% (inactive) | 119 | 0.0708 | 1.69 | -1.17 | 21.2% (inactive) | -0.528 (inactive) | -8.4e-05 (inactive) | 0.00465 (inactive) | inactive | 1.25% (inactive) and 22.1% (inactive) | 0.614% (inactive) | -5.26% (inactive)
14 | Cc1cc(C(C)(C)C)c(O)c(C)c1CC1=NCCN1 | 2.2% (inactive) | 87.4 | -50.7% (inactive) | 134 | 0.182 | 0.896 | -0.366 | -2.29% (inactive) | -0.367 (inactive) | -2.8e-05 (inactive) | 0.00482 (inactive) | inactive | 6.18% (inactive) and -2.62% (inactive) | 16.9% (inactive) | 24.3% (inactive)
15 | O=c1c(O)c(-c2ccc(O)cc2O)oc2cc(O)cc(O)c12 | 2.1% (inactive) | 102 | 3% (inactive) | 114 | -0.466 | 0.679 | 0.0465 | -0.493% (inactive) | -0.439 (inactive) | -0.000116 (inactive) | 0.00575 (inactive) | inactive | 8.46% (inactive) and 17% (inactive) | 11.8% (inactive) | 29.6% (inactive)
16 | CC1(C)O[C@@H]2C[C@H]3[C@@H]4C[C@H](F)C5=CC(=O)C=C[C@]5(C)[C@@]4(F)[C@@H](O)C[C@]3(C)[C@]2(C(=O)CO)O1 | -15.7% (inactive) | 58 | -6.4% (inactive) | 102 | 1.28 | -0.179 | -0.732 | 27.1% (inactive) | -0.489 (inactive) | 1.8e-05 (inactive) | 0.00523 (inactive) | inactive | -10.3% (inactive) | 5.68% (inactive) | 56.9% (active)
17 | CCn1cc(C(=O)O)c(=O)c2cnc(N3CCNCC3)nc21 | 1.6% (inactive) | 108 | -26.1% (inactive) | 127 | 0.597 | 0.614 | 0.576 | 14.6% (inactive) | -0.512 (inactive) | -1.1e-05 (inactive) | 0.00483 (inactive) | inactive | -9.24% (inactive) | 4.06% (inactive) | 33.1% (inactive)
18 | COc1cccc2c1C(=O)c1c(O)c3c(c(O)c1C2=O)C[C@@](O)(C(C)=O)C[C@@H]3O[C@H]1C[C@H](N)[C@H](O)[C@H](C)O1 | 49.1% (inactive) | 0.6 | 92.8% (active) | 84 | 0.473 | 10.2 | 4.38 | 102% (active) | -0.452 (inactive) | -3.6e-05 (inactive) | 0.00285 (inactive) | inactive | 33% (inactive) | -34.8% (inactive) | 102% (active)
19 | OCCOCCN1CCN(C(c2ccccc2)c2ccc(Cl)cc2)CC1 (stereo not given) | 2.8% (inactive) | 101 | -65.7% (inactive) | 139 | -1.36 | 1.18 | 1.19 | -0.828% (inactive) | -0.46 (inactive) | 2.2e-05 (inactive) | 0.00446 (inactive) | inactive | -13.4% (inactive) | 14.5% (inactive) | 34.4% (inactive)
20 | CNCCC(Oc1ccc(C(F)(F)F)cc1)c1ccccc1 (stereo not given) | 10.2% (inactive) | 100 | -36.9% (inactive) | 127 | -0.242 | 0.755 | 0.581 | 12.4% (inactive) | -0.447 (inactive) | -4.5e-05 (inactive) | 0.00359 (inactive) | inactive | 1.27% (inactive) and 34.8% (inactive) | 21% (inactive) | 34.3% (inactive)
